Results published in PubChem BioAssay (NCI).
Compounds without any hit were thinned out: in the full panel of roughly 83,000, 20% have a hit.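 Cell lines were cultured in 96-well plates, exposed to a single compound concentration, and assessed for percent growth 48 hours later.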 A number with no mark means an inactive call. The source made the active and inactive calls. The calls were made as follows: active = growth percent below 10; inactive = the rest.

Columns and labels:
Assay in all cases: NCI-60 one-dose screen, 48 h (100 = growth as untreated, 0 = no growth, -100 = all killed)
Details in all cases: 10 µM unless noted
[1] = test system: T-47D breast
[2] = test system: BT-549 breast
[3] = test system: MDA-MB-435 melanoma
[4] = test system: SW-620 colon
[5] = test system: MCF7 breast
[6] = test system: HCT-116 colon
[7] = test system: HCC-2998 colon
[8] = test system: KM12 colon

With `O=C(/C=C\c1ccco1)/C=C/c1ccco1` the growth [1] was 112%, the growth [2] was 101% and the growth [3] was 98.3%. For the same molecule, the growth [4] was 103%, the growth [5] was 101% and the growth [6] was 105%. The growth [7] was 101% and the growth [8] was 106%.

Molecule `O=C(Nc1nc(C(=O)N2CCN(C(c3ccccc3)c3ccccc3)CC2)cs1)c1ccc(NC2CCCCC2)c([N+](=O)[O-])c1` has a growth [1] of 60%, a growth [2] of 82.5% and a growth [3] of 91%. The growth [4] was 91.4%, the growth [5] was 81.3% and the growth [6] was 82.6%. It also gave a growth [7] of 72.7% and a growth [8] of 91.4%.

Molecule `O=C1NC(=O)c2c1c1c3ccccc3[nH]c1c1oc3ccc(F)cc3c21` has a growth [1] of 24.4%, a growth [2] of 71% and a growth [3] of 76%. The growth [4] was 64.6%, the growth [5] was 34% and the growth [6] was 69%. It also gave a growth [7] of 65.6% and a growth [8] of 45.9%.

For `CCCCNC1=C(OCC)C(=O)c2ccccc2C1=O`, the growth [1] was 89.6%, the growth [2] was 76.5% and the growth [3] was 96.8%. The growth [4] was 104%, the growth [5] was 76.3% and the growth [6] was 80.3%. The growth [7] was 95.1% and the growth [8] was 93.7%.

`COc1ccc(NC(=O)c2sc3nc(C)c(C(O)c4ccccc4)cc3c2N)cc1` (stereo unspecified) was tested, and the growth [1] was 23.9%, the growth [2] was 65.8% and the growth [3] was -27.8% (active). For the same molecule, the growth [4] was 25.4%, the growth [5] was 19.1% and the growth [6] was 21.4%. It also gave a growth [7] of 19.4% and a growth [8] of 20.3%.

With `CN1C(=O)/C(=C/c2ccc(C(=O)Nc3ncc(Cc4ccc(F)cc4)s3)cc2)SC1=S` the growth [1] was 34.5%, the growth [2] was 54.9% and the growth [3] was -36.3% (active). It also gave a growth [4] of 28.8%, a growth [5] of 46.8% and a growth [6] of 32.6%. The growth [7] was 41.1% and the growth [8] was 15.6%.

Work on `COc1cc2c(/C=C3\C(=O)Nc4ccccc43)c(C(=O)O)[nH]c2cc1C` yielded a growth [1] of 113%, a growth [2] of 102% and a growth [3] of 105%. It also gave a growth [4] of 120%, a growth [5] of 72% and a growth [6] of 96.5%. The growth [7] was 103% and the growth [8] was 99.8%.

`CCCCCCCCn1ccc2cc(NC(=O)Cn3cc(CN4CCC(C)CC4)nn3)ccc21` was tested, and the growth [1] was 6.9% (active), the growth [2] was 78.1% and the growth [3] was -75.6% (active). For the same molecule, the growth [4] was -72.1% (active), the growth [5] was 4.43% (active) and the growth [6] was -18.6% (active). For the same molecule, the growth [7] was -78.8% (active) and the growth [8] was 4.72% (active).

`COc1ccc2nc3ccccc3c(NCc3ccccc3)c2c1` was tested, and the growth [1] was 35.3%, the growth [2] was 50.3% and the growth [3] was 33.8%. The growth [4] was 19.5%, the growth [5] was 4.29% (active) and the growth [6] was 14.8%. For the same molecule, the growth [7] was -35.5% (active) and the growth [8] was 36.5%.

With `COc1ccc(C2C3=C(COC3=O)N(CCO)c3cc4c(cc32)OCCO4)cc1OC` (stereo unspecified) the growth [1] was 25.9%, the growth [2] was 53.9% and the growth [3] was -44.1% (active). It also gave a growth [4] of 13.2%, a growth [5] of 15.9% and a growth [6] of 18.2%. It also gave a growth [7] of 48.7% and a growth [8] of 23.2%.

With `O=C(CSc1nc2ccc([N+](=O)[O-])cc2[nH]1)Nc1ccc(Br)cc1` the growth [1] was 8.75% (active), the growth [2] was 50.4% and the growth [3] was 46.5%. It also gave a growth [4] of 74.5%, a growth [5] of 64.5% and a growth [6] of 28.2%. For the same molecule, the growth [7] was 79.6% and the growth [8] was 56.2%.

With `CC(O)c1ncc(/C=C2\SC(=S)N(Cc3ccccc3)C2=O)s1` (stereo unspecified) the growth [1] was 42.4%, the growth [2] was 92.9% and the growth [3] was 80.5%. The growth [4] was 90.3%, the growth [5] was 80.3% and the growth [6] was 96%. It also gave a growth [7] of 120% and a growth [8] of 81%.

Molecule `CCOC(=O)NN1CC(O)=C(c2nc(-c3ccc(Br)cc3)cs2)C1=N` has a growth [1] of 94.2%, a growth [2] of 116% and a growth [3] of 103%. The growth [4] was 107%, the growth [5] was 103% and the growth [6] was 132%. For the same molecule, the growth [7] was 113% and the growth [8] was 118%.

In the case of `Cc1cc(C(=O)Nc2cc(Nc3ncccc3-c3ncnc4nc[nH]c34)ccc2F)cc(C(F)(F)F)c1`, the growth [1] was 64.8%, the growth [2] was 91.3% and the growth [3] was 26.2%. For the same molecule, the growth [4] was 33.9%, the growth [5] was 66.9% and the growth [6] was 19.1%. For the same molecule, the growth [7] was 30.6% and the growth [8] was 49.5%.

For `CC(C)CSc1oc(-c2ccccc2)nc1S(=O)(=O)c1ccccc1`, the growth [1] was 62.4%, the growth [2] was 102% and the growth [3] was 105%. It also gave a growth [4] of 97.2%, a growth [5] of 92.3% and a growth [6] of 81.9%. For the same molecule, the growth [7] was 100% and the growth [8] was 96%.

`COc1cc2c(cc1O)[C@@]1(C)[C@H](c3ccccc3Br)OC(=O)N1CC2` was tested, and the growth [1] was 65.4%, the growth [2] was 92.8% and the growth [3] was 92.1%. The growth [4] was 104%, the growth [5] was 99.1% and the growth [6] was 77.1%. It also gave a growth [7] of 99% and a growth [8] of 89.7%.

With `NNC(=S)N/N=C/c1ccccn1` the growth [1] was 9.69% (active), the growth [2] was 55% and the growth [3] was 46.4%. The growth [4] was 51.3%, the growth [5] was 15.7% and the growth [6] was 19.8%. It also gave a growth [7] of 28.8% and a growth [8] of 29.2%.

In the case of `O=C(CN1C(=O)/C(=C/c2ccco2)SC1=S)NCCc1c[nH]c2ccc(F)cc12`, the growth [1] was 103%, the growth [2] was 97.4% and the growth [3] was 104%. It also gave a growth [4] of 107%, a growth [5] of 97.5% and a growth [6] of 96.6%. For the same molecule, the growth [7] was 115% and the growth [8] was 101%.

With `CC/C=C\C/C=C/C=C1/C(=O)C=C[C@@H]1C/C=C\CCCC(=O)OC` the growth [1] was 16.7%, the growth [2] was -21.9% (active) and the growth [3] was -39.3% (active). For the same molecule, the growth [4] was -14.3% (active), the growth [5] was 18.6% and the growth [6] was -76.1% (active). For the same molecule, the growth [7] was 62% and the growth [8] was 20.4%.

`CCn1cc(C(=O)NN=C2CCCCCC2)c(=O)c2ccc(C)nc21` gave a growth [1] of 77.2%, a growth [2] of 83% and a growth [3] of 83.9%. It also gave a growth [4] of 91.2%, a growth [5] of 77.2% and a growth [6] of 77.7%. The growth [7] was 99.1% and the growth [8] was 87.6%.

In the case of `CC1=CCC[C@@H]2C1(C)CC[C@H](C)[C@@]2(C)CC1=CC(=O)C(SC(C)(C)C)=CC1=O` (stereo partly specified), the growth [1] was -11.8% (active), the growth [2] was 80.5% and the growth [3] was 97.2%. For the same molecule, the growth [4] was 78.9%, the growth [5] was -61.1% (active) and the growth [6] was 64%. For the same molecule, the growth [7] was 96.8% and the growth [8] was 93.1%.

`O=C(N=Nc1c(O)[nH]c2ccccc12)Nc1ccc(Cl)cc1` showed a growth [1] of 87.2%, a growth [2] of 103% and a growth [3] of 95.5%. The growth [4] was 90.3%, the growth [5] was 76.3% and the growth [6] was 94.4%. It also gave a growth [7] of 99% and a growth [8] of 81.1%.

In the case of `O=P(O)(O)OCC1OC(n2cnc3c(NCc4ccccc4)ncnc32)C(O)C1O` (stereo unspecified), the growth [1] was 22.1%, the growth [2] was -18.8% (active) and the growth [3] was 25.4%. For the same molecule, the growth [4] was 24.5%, the growth [5] was 27.6% and the growth [6] was 7.45% (active). The growth [7] was 29.9% and the growth [8] was 80.7%.

With `C#Cc1cccc(Nc2nc3ccc([N+](=O)[O-])cc3nc2Nc2cccc(C#C)c2)c1` the growth [1] was -36.1% (active), the growth [2] was -59.3% (active) and the growth [3] was -78% (active). For the same molecule, the growth [4] was -64.2% (active), the growth [5] was -12.6% (active) and the growth [6] was -94.7% (active). For the same molecule, the growth [7] was -80.8% (active) and the growth [8] was -77.9% (active).

Work on `CCCCCCCC/C=C\CCCCCCCCOc1ccc(CC(=O)NCC[N+](C)(C)C)cc1` yielded a growth [1] of 85%, a growth [2] of 74.3% and a growth [3] of 86.5%. For the same molecule, the growth [4] was 74.2%, the growth [5] was 73.7% and the growth [6] was 68.2%. For the same molecule, the growth [7] was 43.1% and the growth [8] was 35.7%.

Molecule `CC[C@H](CC[C@@H](C)[C@H]1CC[C@H]2[C@@H]3CC[C@@H]4CC(=O)/C(=C\c5ccncc5)C[C@]4(C)[C@H]3CC[C@]12C)C(C)C` has a growth [1] of 100%, a growth [2] of 95.2% and a growth [3] of 101%. It also gave a growth [4] of 102%, a growth [5] of 95.7% and a growth [6] of 103%. It also gave a growth [7] of 104% and a growth [8] of 102%.

`O=C(OC[C@@H]1CO1)c1cccc2c(=O)c3ccccc3[nH]c12` was tested, and the growth [1] was -9.67% (active), the growth [2] was -31.6% (active) and the growth [3] was -81.7% (active). For the same molecule, the growth [4] was -24.7% (active), the growth [5] was 0.0356% (active) and the growth [6] was 2.66% (active). The growth [7] was -66.2% (active) and the growth [8] was -65.5% (active).

For `CCC(CC)(N(CC(=O)O)CC(=O)O)C(CC)(CC)N(CC(=O)O)CC(=O)O`, the growth [1] was 96.3%, the growth [2] was 117% and the growth [3] was 126%. The growth [4] was 112%, the growth [5] was 100% and the growth [6] was 110%. The growth [7] was 98.1% and the growth [8] was 120%.

For `Nc1n[nH]c2ccc([C@@H]3Nc4cc5[nH]ncc5cc4[C@H]4C5CCC(C5)[C@@H]34)cc12` (stereo partly specified), the growth [1] was 51.9%, the growth [2] was 11.3% and the growth [3] was -41.2% (active). For the same molecule, the growth [4] was 21.6%, the growth [5] was 12.3% and the growth [6] was 8.92% (active). The growth [7] was 18.1% and the growth [8] was 15.6%.

With `c1ccc2cc(Cn3c[n+](Cc4ccc5ccccc5c4)c4ccccc43)ccc2c1` the growth [1] was -8.43% (active), the growth [2] was -82.7% (active) and the growth [3] was -52.6% (active). The growth [4] was -3% (active), the growth [5] was -30.2% (active) and the growth [6] was -90.6% (active). For the same molecule, the growth [7] was -53.3% (active) and the growth [8] was -85.9% (active).

With `Cc1ccc(O)c(NC(=O)c2ccc(CNc3ccnc(C(F)(F)F)c3)cc2)c1` the growth [1] was 82.3%, the growth [2] was 52.3% and the growth [3] was 39.6%. For the same molecule, the growth [4] was 87%, the growth [5] was 37.6% and the growth [6] was 66.4%. It also gave a growth [7] of 27.7% and a growth [8] of 72.3%.

`C=C(CN1CC=CCC1)[C@@H]1CC[C@]2(CO)CC[C@]3(C)[C@H](CC[C@@H]4[C@@]5(C)CC[C@H](O)C(C)(C)[C@@H]5CC[C@]43C)[C@@H]12` gave a growth [1] of 87.6%, a growth [2] of 105% and a growth [3] of 105%. The growth [4] was 106%, the growth [5] was 88.7% and the growth [6] was 94.4%. For the same molecule, the growth [7] was 116% and the growth [8] was 107%.
